The values that follow come from ChEMBL document CHEMBL5598561, “ASAP - In vitro binding kinetics” (2024).

The assay has as its target Nonstructural protein 3 (Zika virus) (UniProt A0A024AXB9). To be noted: PRVABC59, Concentration 10.0 uM.

The pKD is the KD on a negative log10 scale, so that one unit is a factor of ten. High values mean a low KD, low ones a high KD.

Nonstructural protein 3 (Zika virus), sequence (A0A024AXB9 as listed by the source): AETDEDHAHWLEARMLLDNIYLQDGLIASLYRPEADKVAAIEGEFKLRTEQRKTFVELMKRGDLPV

`Cn1ncc2c(C(=O)Nc3ccc4c(c3)CNC4)cc(C3CC3)nc21` displayed a pKD (Immobilization level 10000.0 pg/mm2, Rmax 33.0 pg/mm2, ka 244724.506 M-1s-1, kd 7.844 1/s) of 4.49; a pKD (Immobilization level 12000.0 pg/mm2, Rmax 31.0 pg/mm2, ka 442165.646 M-1s-1, kd 5.14 1/s) of 4.93; a pKD (Immobilization level 13000.0 pg/mm2, Rmax 33.0 pg/mm2, ka 379334.104 M-1s-1, kd 6.596 1/s) of 4.76.
`O=C(Nc1ccc([C@H]2CCNC2)cc1)c1cc(Cl)cc2[nH]ncc12` gave a pKD (Immobilization level 10000.0 pg/mm2, Rmax 36.0 pg/mm2, ka 266986.751 M-1s-1, kd 3.172 1/s) of 4.92; a pKD (Immobilization level 12000.0 pg/mm2, Rmax 43.0 pg/mm2, ka 228557.467 M-1s-1, kd 2.265 1/s) of 5; a pKD (Immobilization level 13000.0 pg/mm2, Rmax 32.0 pg/mm2, ka 486506.686 M-1s-1, kd 3.313 1/s) of 5.17.
Turning to `N#C[C@H](Nc1ccc2c(c1)CNC2)c1cccc2[nH]ncc12`, the pKD was determined as 5.39 (Immobilization level 10000.0 pg/mm2, Rmax 24.0 pg/mm2, ka 92252.014 M-1s-1, kd 0.378 1/s); 5.57 (Immobilization level 12000.0 pg/mm2, Rmax 16.0 pg/mm2, ka 78971.5 M-1s-1, kd 0.214 1/s); 5.43 (Immobilization level 13000.0 pg/mm2, Rmax 22.0 pg/mm2, ka 80847.64 M-1s-1, kd 0.299 1/s).
For `Cc1cc(CN)cc(NC(=O)c2cc(Cl)cc3[nH]ncc23)c1`, the pKD (Immobilization level 10000.0 pg/mm2, Rmax 32.0 pg/mm2, ka 317735.356 M-1s-1, kd 1.709 1/s) came to 5.27; the pKD (Immobilization level 12000.0 pg/mm2, Rmax 41.0 pg/mm2, ka 352403.171 M-1s-1, kd 1.092 1/s) was 5.51; the pKD (Immobilization level 13000.0 pg/mm2, Rmax 26.0 pg/mm2, ka 657032.757 M-1s-1, kd 1.65 1/s) is 5.6.
In the case of `Cc1ccc(S(=O)(=O)CNC(=O)[C@H](Nc2ccc3c(c2)CNC3)c2cc(Cl)cc3[nH]ncc23)cc1`, the pKD came out at 5.61 (Immobilization level 10000.0 pg/mm2, Rmax 21.0 pg/mm2, ka 226355.861 M-1s-1, kd 0.557 1/s); 5.48 (Immobilization level 12000.0 pg/mm2, Rmax 37.0 pg/mm2, ka 111566.09 M-1s-1, kd 0.368 1/s); 5.58 (Immobilization level 13000.0 pg/mm2, Rmax 27.0 pg/mm2, ka 177747.1 M-1s-1, kd 0.47 1/s).
`N#Cc1ccc(Cl)c(C(=O)Nc2ccc3c(c2)CNC3)c1` registered a pKD (Immobilization level 10000.0 pg/mm2, Rmax 28.0 pg/mm2, ka 455778.547 M-1s-1, kd 4.384 1/s) of 5.02; a pKD (Immobilization level 12000.0 pg/mm2, Rmax 32.0 pg/mm2, ka 264828.882 M-1s-1, kd 2.458 1/s) of 5.03; a pKD (Immobilization level 13000.0 pg/mm2, Rmax 23.0 pg/mm2, ka 313770.073 M-1s-1, kd 2.521 1/s) of 5.09.
For `CCNCc1ccc(NC(=O)c2cc(Cl)cc3[nH]ncc23)cc1`, the pKD was 4.56 (Immobilization level 3900.0 pg/mm2, Rmax 49.0 pg/mm2, ka 254831.951 M-1s-1, kd 6.984 1/s); 4.35 (Immobilization level 4900.0 pg/mm2, Rmax 79.0 pg/mm2, ka 107155.284 M-1s-1); 4.55 (Immobilization level 5500.0 pg/mm2, Rmax 69.0 pg/mm2, ka 175345.198 M-1s-1); 4.83 (Immobilization level 12000.0 pg/mm2, Rmax 35.0 pg/mm2, ka 320872.936 M-1s-1, kd 4.693 1/s).
For `CNC(=O)[C@H](Nc1ccc2c(c1)CNC2)c1cc(Cl)cc2[nH]ncc12`, the pKD (Immobilization level 3900.0 pg/mm2, Rmax 42.0 pg/mm2, ka 444409.109 M-1s-1, kd 0.101 1/s) stood at 6.65; the pKD (Immobilization level 4900.0 pg/mm2, Rmax 59.0 pg/mm2, ka 262811.946 M-1s-1, kd 0.117 1/s) worked out at 6.35; the pKD (Immobilization level 5500.0 pg/mm2, Rmax 61.0 pg/mm2, ka 294175.896 M-1s-1, kd 0.112 1/s) was found to be 6.42; the pKD (Immobilization level 10000.0 pg/mm2, Rmax 56.0 pg/mm2, ka 424251.343 M-1s-1, kd 0.126 1/s) was found to be 6.53; the pKD (Immobilization level 12000.0 pg/mm2, Rmax 69.0 pg/mm2, ka 214381.257 M-1s-1, kd 0.135 1/s) came out at 6.2; the pKD (Immobilization level 13000.0 pg/mm2, Rmax 81.0 pg/mm2, ka 342437.146 M-1s-1, kd 0.116 1/s) was 6.47.
Take `CNCc1ccc(NC(=O)c2cc(Cl)cc3[nH]ncc23)cc1`: the pKD is, setting by setting: (Immobilization level 3900.0 pg/mm2, Rmax 37.0 pg/mm2, ka 226628.924 M-1s-1, kd 2.375 1/s) 4.98; (Immobilization level 4900.0 pg/mm2, Rmax 68.0 pg/mm2, ka 224620.672 M-1s-1, kd 2.867 1/s) 4.89; (Immobilization level 5500.0 pg/mm2, Rmax 65.0 pg/mm2, ka 234270.717 M-1s-1, kd 2.589 1/s) 4.96; (Immobilization level 10000.0 pg/mm2, Rmax 32.0 pg/mm2, ka 593939.753 M-1s-1, kd 4.324 1/s) 5.14; (Immobilization level 12000.0 pg/mm2, Rmax 64.0 pg/mm2, ka 470578.84 M-1s-1, kd 3.187 1/s) 5.17; (Immobilization level 13000.0 pg/mm2, Rmax 38.0 pg/mm2, ka 481481.04 M-1s-1, kd 3.216 1/s) 5.17.
As for `O=C(Nc1ccc2c(c1)OCCNC2)c1cc(Cl)cc2[nH]ncc12`, the pKD by setting is: (Immobilization level 10000.0 pg/mm2, Rmax 33.0 pg/mm2, ka 475344.334 M-1s-1, kd 1.334 1/s) 5.55; (Immobilization level 12000.0 pg/mm2, Rmax 41.0 pg/mm2, ka 216924.489 M-1s-1, kd 0.865 1/s) 5.4; (Immobilization level 13000.0 pg/mm2, Rmax 42.0 pg/mm2, ka 331181.332 M-1s-1, kd 1.11 1/s) 5.47.
For the compound `NCCc1cccc(NC(=O)c2cc(Cl)cc3[nH]ncc23)c1`, the pKD was 5.42 (Immobilization level 3900.0 pg/mm2, Rmax 45.0 pg/mm2, ka 242931.571 M-1s-1, kd 0.931 1/s); 5.8 (Immobilization level 4900.0 pg/mm2, Rmax 34.0 pg/mm2, ka 409629.847 M-1s-1, kd 0.648 1/s); 5.9 (Immobilization level 5500.0 pg/mm2, Rmax 28.0 pg/mm2, ka 470049.02 M-1s-1, kd 0.591 1/s); 5.84 (Immobilization level 10000.0 pg/mm2, Rmax 29.0 pg/mm2, ka 565007.877 M-1s-1, kd 0.814 1/s); 5.63 (Immobilization level 12000.0 pg/mm2, Rmax 46.0 pg/mm2, ka 296699.948 M-1s-1, kd 0.701 1/s); 5.79 (Immobilization level 13000.0 pg/mm2, Rmax 42.0 pg/mm2, ka 451227.872 M-1s-1, kd 0.736 1/s).
On to `Cn1ncc2c(C(=O)Nc3ccc4c(c3)CNC4)cc(Br)cc21`, for which the pKD by setting is: (Immobilization level 10000.0 pg/mm2, Rmax 23.0 pg/mm2, ka 300646.199 M-1s-1, kd 0.327 1/s) 5.96; (Immobilization level 12000.0 pg/mm2, Rmax 66.0 pg/mm2, ka 115064.14 M-1s-1, kd 0.186 1/s) 5.79; (Immobilization level 13000.0 pg/mm2, Rmax 35.0 pg/mm2, ka 218446.798 M-1s-1, kd 0.273 1/s) 5.9.
Regarding `CNC(=O)[C@H](Nc1ccc2c(c1)CNC2)c1cccc2[nH]ncc12`, the pKD reads like this: (Immobilization level 3900.0 pg/mm2, Rmax 32.0 pg/mm2, ka 221759.296 M-1s-1, kd 2.211 1/s) 5; (Immobilization level 4900.0 pg/mm2, Rmax 43.0 pg/mm2, ka 260065.267 M-1s-1, kd 2.378 1/s) 5.04; (Immobilization level 5500.0 pg/mm2, Rmax 48.0 pg/mm2, ka 212060.721 M-1s-1, kd 2.045 1/s) 5.02; (Immobilization level 10000.0 pg/mm2, Rmax 60.0 pg/mm2, ka 93401.957 M-1s-1, kd 2.887 1/s) 4.51; (Immobilization level 12000.0 pg/mm2, Rmax 22.0 pg/mm2, ka 158759.097 M-1s-1, kd 1.348 1/s) 5.07; (Immobilization level 13000.0 pg/mm2, Rmax 39.0 pg/mm2, ka 126882.155 M-1s-1, kd 1.56 1/s) 4.91.
Consider `O=C1Cc2c(cc(Br)cc2C(=O)Nc2ccc3c(c2)CNC3)N1`, for which the pKD reads like this: (Immobilization level 10000.0 pg/mm2, Rmax 28.0 pg/mm2, ka 911035.824 M-1s-1, kd 0.165 1/s) 6.74; (Immobilization level 12000.0 pg/mm2, Rmax 50.0 pg/mm2, ka 582104.975 M-1s-1, kd 0.125 1/s) 6.67; (Immobilization level 13000.0 pg/mm2, Rmax 39.0 pg/mm2, ka 879294.654 M-1s-1, kd 0.141 1/s) 6.79.
On to `O=C(Nc1ccc2c(c1)CCNCC2)c1cc(Cl)cc2[nH]ncc12`, for which the pKD was 5.66 (Immobilization level 3900.0 pg/mm2, Rmax 28.0 pg/mm2, ka 176787.489 M-1s-1, kd 0.385 1/s); 5.35 (Immobilization level 4900.0 pg/mm2, Rmax 58.0 pg/mm2, ka 81779.894 M-1s-1, kd 0.366 1/s); 5.43 (Immobilization level 5500.0 pg/mm2, Rmax 55.0 pg/mm2, ka 98394.506 M-1s-1, kd 0.363 1/s); 5.4 (Immobilization level 10000.0 pg/mm2, Rmax 51.0 pg/mm2, ka 117713.558 M-1s-1, kd 0.472 1/s); 5.55 (Immobilization level 12000.0 pg/mm2, Rmax 47.0 pg/mm2, ka 102680.383 M-1s-1, kd 0.29 1/s); 5.3 (Immobilization level 13000.0 pg/mm2, Rmax 85.0 pg/mm2, ka 77805.794 M-1s-1, kd 0.391 1/s).
